# From PubChem BioAssay
# CHT block = inhibitors of human choline transporter CHT; Q9GZV3; CHT-expressing cells, membrane potential dye, choline response; hits give low values; B-score at 10 µM; 310,000 compounds, 0.86% hits; AID 488975;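 active = B-score over 3 SD under the library average, and starting fluorescence ratio not unusually high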;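 note: choline stimulus applied at its EC90 after an EC20 pre-addition; B-score computed on integrated fluorescence ratio after choline addition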
# Target sequence (Q9GZV3 whole entry, looked up): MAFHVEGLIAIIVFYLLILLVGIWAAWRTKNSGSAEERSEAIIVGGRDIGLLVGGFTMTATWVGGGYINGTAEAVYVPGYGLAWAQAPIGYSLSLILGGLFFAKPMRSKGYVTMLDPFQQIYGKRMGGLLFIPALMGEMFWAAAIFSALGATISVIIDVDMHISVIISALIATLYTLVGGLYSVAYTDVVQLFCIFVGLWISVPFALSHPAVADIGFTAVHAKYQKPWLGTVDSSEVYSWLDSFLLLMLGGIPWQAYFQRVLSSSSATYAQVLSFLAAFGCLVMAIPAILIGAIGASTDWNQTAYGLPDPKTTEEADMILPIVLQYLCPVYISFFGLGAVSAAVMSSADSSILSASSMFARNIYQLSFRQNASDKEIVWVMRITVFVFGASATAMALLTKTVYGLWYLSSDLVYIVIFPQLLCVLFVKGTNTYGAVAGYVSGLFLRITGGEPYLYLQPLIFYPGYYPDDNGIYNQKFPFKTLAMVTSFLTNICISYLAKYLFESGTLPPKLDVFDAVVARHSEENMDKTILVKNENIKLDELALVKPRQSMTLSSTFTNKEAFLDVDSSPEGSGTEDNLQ
# PHOSPHO1 inh = inhibitors of human PHOSPHO1 phosphatase; Q8TCT1; recombinant PHOSPHO1, absorbance phosphatase assay; inhibition, % at 13.3 µM; 290,000 compounds, 1.1% hits; AID 1565; in the data active = inhibition above about 60%
# CHT allo act = allosterically activates the human high affinity choline transporter; CHT-expressing cells, membrane potential dye, choline EC20; hits give high values; LV-AA mutant CHT in HEK293 cells; AID 488977; Q9GZV3; B-score at 10 µM; 310,000 compounds, 0.49% hits;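 active = initial fluorescence not abnormally high and integrated response B-score, plate-corrected, over 3 SD above library mean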
# ANO1 block = mouse TMEM16A channel inhibition, primary screen; Q8BHY3; HEK293 TMEM16A/YFP iodide influx fluorescence, ionomycin; normalized B-score (activity score, 25-100; higher = stronger inhibition) at 10 µM; 310,000 compounds, 1.2% hits;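 active = ratio plate-corrected score three or more library SD toward inhibition, starting fluorescence score within five deviations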;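 note: score derived from kinetic fluorescence span divided by baseline fluorescence per well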
# HDAC3 inh = inhibitors of human histone deacetylase 3; O15379; recombinant HDAC3, fluorogenic peptide/trypsin coupled, fluorescence; inhibition, % at 8.3 µM; 320,000 compounds, 0.15% hits; in the data active = inhibition above about 26%, passing the limit was not always enough; inconclusive = no clear call, values can overlap the other calls
# TMEM16A act = activates or potentiates the mouse TMEM16A chloride channel; Q8BHY3; B-score at 10 µM; AID 623877; 340,000 compounds, 0.3% hits; HEK293 TMEM16A/YFP-H148Q/I152L, iodide quench fluorescence; hits give low values;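 active = fluorescence-ratio B-score plate-corrected deviation score at least 3 library SD below zero, with starting fluorescence score within 5 deviations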;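 note: channel opened by trigger with iodide after compound preincubation; score built on the fluorescence ratio of max minus min over baseline; more negative score means more quench and so TMEM16A activation or potentiation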
# CHT act confirm = human CHT activation, confirmatory screen; shares compounds with CHT allo act; CHT-expressing cells, membrane potential dye fluorescence (FDSS); % of choline EC20–EC90 response window; HEK293 expressing CHT LV-AA mutant; choline added at its EC20; activation, % at 10 µM; 2,500 compounds, 91% hits; AID 504833;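 active = primary screen active, with duplicate mean activation above negative control mean plus 3 SD, cut at about 11% in these data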
# HEK293 MP dye = counter-screen for CHT activators: effect in parental HEK293 cells; membrane potential dye fluorescence (FDSS); measured after EC20 choline addition; shares compounds with CHT allo act; 2,500 compounds, 62% hits; ratio readout change at 10 µM, hits read low;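 active = duplicate-averaged ratio beyond 3 SD from buffer wells, up or down, though filed actives are nearly all decreases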
# An asterisk follows results filed as active; i = inactive; ? = inconclusive; / = no result shown. An excerpt weighted towards active compounds, which were near 3.2% of everything screened.
SMILES,CHT block,PHOSPHO1 inh,CHT allo act,ANO1 block,HDAC3 inh,TMEM16A act,CHT act confirm,HEK293 MP dye
CCN(CC)CCNC(=O)c1cc2c(-c3ccc(Cl)cc3)nn(C)c2s1,i,29,9.9*,i,/,i,33*,-21*
CCOc1ccc(-n2c(-c3ccccc3)c[n+]3c2CCC3)cc1,i,43,i,i,-4,i,43*,-30*
Cc1no[n+]([O-])c1COc1cccc(/C=C2\N=C(c3ccccc3)OC2=O)c1,i,3,i,i,-3,i,/,/
Cn1c(=S)c2[nH]c(SCCC(C)(C)C)nc2n(C)c1=O,/,/,/,/,/,i,/,/
COc1ccccc1CC(=O)O/N=C(\N)c1cccc([N+](=O)[O-])c1,i,2,i,i,2,i,/,/
Cc1cc(N2CCC(C)CC2)nc2cccc(O)c12,i,1,6.8*,i,2,i,18*,-54*
CSCCC(NC(=O)c1ccc(Cl)cc1)C(=O)OCC(=O)NCc1ccco1 (centres undefined),i,/,i,i,-5,i,/,/
COCCCNC(=O)/C(C#N)=C/c1c(N2CCN(C)CC2)nc2c(C)cccn2c1=O,i,3,6.9*,i,-71,i,52*,-56*
COc1ccc2c(c1)C(C)=CC(C)(C)N2S(=O)(=O)c1ccc(C)cc1,i,15,7.9*,i,10,i,41*,i
CC1(C)Cc2c(sc3nc(NCCN4CCOCC4)n4ncnc4c23)CO1,i,-21,6.5*,i,1,i,62*,-62*
COc1ccc(Nc2nccc3c2ncn3C)cc1,i,/,i,i,-9,i,61*,-56*
CCCN1/C(=C(/C#N)C2=NS(=O)(=O)c3ccccc32)N(C)c2ccccc21,i,7,i,i,2,i,/,/
COc1ccc([C@H]2/C=C\CN(C(=O)CC(C)(C)C)[C@@H](C)C(=O)N2Cc2ccc(F)cc2)cc1,i,/,9*,i,1,i,25*,i
O=C(NCCc1ccc(F)cc1)c1cc([N+](=O)[O-])ccc1N1CCOCC1,i,/,i,i,7,i,2,i
Cn1c(=O)[nH]c(=O)c2c1nc(N1CCN(c3ccccc3)CC1)n2CCSc1ncccn1,i,-7,i,i,-2,i,37*,i
C=CCn1c(SC(C)C(=O)NCCC2=CCCCC2)nc2ccccc2c1=O (centres undefined),i,20,i,i,-8,i,27*,i
FC(F)Oc1ccc(-c2c[n+]3c(n2-c2ccccc2)CCCCC3)cc1,i,-11,i,i,-6,i,/,/
COc1ccc(CC2(CO)CCN(Cc3cnn(-c4ccccc4)c3)CC2)cc1,i,49,i,i,2,i,/,/
Cc1ccc(C)c(NS(=O)(=O)c2ccc(-c3coc(C)n3)cc2)c1,i,-8,i,i,-1,i,/,/
C=CCn1cc(C(=O)OCC)c(=O)c2ccc(F)cc21,i,38,i,i,0,i,37*,-43*
CN1CCCC(n2nc(Cc3ccc(Cl)cc3)c3ccccc3c2=O)CC1 (centres undefined),i,/,i,i,1,i,44*,-30*
O=C(/C=C/c1cccc([N+](=O)[O-])c1)NCc1ccccc1,i,2,i,i,1,i,/,/
Cn1c(=O)[nH]c(=O)c2c1nc(SCCN1CCCCC1)n2CCCc1ccccc1,i,88*,i,i,13,i,53*,-54*
Cc1cccc2c(=O)cc(C(F)(F)F)[nH]c12,i,-6,i,i,/,i,/,/
CCNS(=O)(=O)c1ccc(CCC(=O)N2CCN(Cc3ccccc3)CC2)cc1,i,45,i,i,-4,i,/,/
